# Data from PubChem BioAssay AID1626 (SRMLSC, 2009).
# Among all 220,000 compounds or so, about 2,000 (0.91%) were called active. About 2% were inconclusive and are not listed. These entries were drawn from the full list. Results with a measured potency or affinity are listed apart. Values without a mark were called inactive. Cut-off read from the data, not from the text of the source: inconclusive = inhibition above about 80% without an active follow-up result; inactive = below that; test concentration not stated here.
# Experiment: M. tuberculosis H37Rv growth inhibitors, H37Rv strain (AID 1626);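 note: bacteria incubated seven days before Alamar blue readout; 0% = bacteria only wells and 100% = bacteria with antibiotic wells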
# Conditions: stronger effect = higher value, concentration not given here
row,Structure (SMILES),inhibition
1,COc1ccccc1NC(=O)COC(=O)[C@@H]1CCCN1C(=O)c1cccs1,2.35%
2,COc1ccc(CCNC(=O)CSc2cn(Cc3ccccc3)c3ccccc23)cc1OC,0.69%
3,CCOC(=O)CSc1nnc(-c2ccc(S(=O)(=O)N3CCOCC3)cc2)n1-c1ccccc1,14.9%
4,O=C(CNCC1CCCCC1)Nc1ccc(N2CCCCC2)cc1,5.47%
5,CC1CCCCN1CC(=O)Nc1ccc(N2CCCCCC2)cc1 (stereo not given),7.03%
6,O=[N+]([O-])c1ccc(Sc2ccccc2)nc1,1.27%
7,O=[N+]([O-])c1ccc(Sc2nnnn2-c2ccccc2)c(Cl)c1,-0.26%
8,O=C(COC(=O)c1cncc(Br)c1)NC1CCCCC1,0.66%
9,Cn1cc(/C=N\NC(=O)C2COc3ccccc3O2)c2ccccc21 (stereo not given),11.9%
10,c1cncc(-c2nc(-c3ccco3)cs2)c1,2.43%
11,Cc1ccc(S(=O)(=O)NC(=O)Nc2cc(C)ccc2F)cc1,-4.28%
12,Cc1ccc(S(=O)(=O)Nc2nc(-c3ccc(F)cc3)cs2)cc1,-5.33%
13,COc1ccccc1N1CCN(C(=O)c2ccc(CN3CCOCC3)cc2)CC1,4.65%
14,Nc1n[nH]c(-c2cccc([N+](=O)[O-])c2)n1,2.42%
15,c1ccc(-c2nc(-c3cccnc3)n[nH]2)cc1,4.63%
16,CCCOc1cccc(C2/C(=C(/O)c3ccc(OC)cc3)C(=O)C(=O)N2CCN(C)C)c1 (stereo not given),-1.44%
17,Cc1ccc(NC(=S)NCCSc2ccc(Cl)cc2)c(C)c1,17.1%
18,COc1cc(CNCc2ccccn2)ccc1OCc1cccc(Cl)c1,28.4%
19,COc1cc(CNCc2ccccn2)ccc1OCc1c(Cl)cccc1Cl,56.6%
20,COc1cc(CNCc2ccccn2)ccc1OCc1ccc(Cl)cc1,31.7%
21,COc1cc(CNCc2ccccn2)ccc1OCc1ccccc1Cl,61%
22,Cc1nnc(NC(=O)NCN2C(=O)C3C4C=CC(C4)C3C2=O)s1 (stereo not given),-8.61%

row,Structure (SMILES),inhibition
1,CCN(CC)P(=O)(Oc1ccccc1)Oc1ccccc1,7.92%
2,C#CCOCCOCCOCCNc1nc(N2CCN(C(=O)[C@H](C(C)C)n3cc(CCO)nn3)CC2)nc(N2CCN(C(=O)[C@H]([C@@H](C)CC)n3cc(CCCCN)nn3)CC2)n1,1.48%
3,Cc1cccc2nc(-c3cccc(NC(=O)Cc4ccccc4)c3)cn12,10.1%
4,c1cncc(CSc2nnc3ccc(-c4ccco4)nn23)c1,-0.26%
5,Cc1ccc(NC(=O)CSc2nnnn2C)cc1S(=O)(=O)N(C)C,-2.13%
6,Nc1nc(SCC(=O)Nc2ccc(Br)cc2F)n[nH]1,0.13%
7,O=C(CSc1ncn[nH]1)Nc1ccc([N+](=O)[O-])cc1Br,10.6%
8,CN(C)CCCCOc1ccc(Br)cc1Cl,6.22%
9,CC(C)OC(=O)CSc1nc(N)c(C#N)c(-c2ccco2)c1C#N,53.1%
10,CCCCOC(=O)CSc1nc(N)c(C#N)c(-c2ccc(OCC)cc2)c1C#N,57.9%
11,CCOC(=O)CC(=O)CSc1nc(N)c(C#N)c(-c2ccc(F)cc2)c1C#N,-2.96%
12,N#Cc1c(N)nc(SCC(=O)OCc2ccccc2)c(C#N)c1-c1ccco1,74%
13,CC(=O)CSc1nc(N)c(C#N)c(-c2cccs2)c1C#N,-7.14%
14,CC(C)OC(=O)CSc1nc(N)c(C#N)c(-c2cccs2)c1C#N,40.9%
15,CCCCOc1ccc(-c2c(C#N)c(N)nc(SCC(N)=O)c2C#N)cc1,-5.04%
16,CCOC(=O)CC(=O)CSc1nc(N)c(C#N)c(-c2ccc(Cl)cc2)c1C#N,-8.64%
17,Cc1ccc(-n2c(O)c(C=NCCN3CCOCC3)c(=O)[nH]c2=O)cc1,2.96%
18,CCCc1nnc(NC(=O)Nc2ccc(OC)cc2)s1,-1.18%
19,COc1ccc(S(=O)(=O)N2CCOCC2)cc1Cl,5.97%
20,Cc1ccc(N2C(=O)NC(=O)/C(=C/c3cnn(-c4ccc(C)cc4)c3)C2=O)cc1,79.9%
21,CCCN1C(=O)c2cc(C(=O)Nc3ccc(OC)c(OC)c3)ccc2C1Nc1ccc(OC)c(OC)c1 (stereo not given),4.17%
22,CCn1cc(C(=O)N2CCCCC2)c2ccccc21,-0.75%

row,Structure (SMILES),inhibition
1,Cn1c(=O)oc2cc(S(=O)(=O)N3CCC4(CC3)OCCO4)ccc21,-6.19%
2,O=C(CSc1nnc(-c2ccncc2)n1Cc1ccco1)OC1CCCCC1,0.38%
3,CCC(C)(C)n1nnnc1C(c1ccncc1)N1CCN(c2cccc(OC)c2)CC1 (stereo not given),-11.7%
4,Cc1cc(NC(=O)CSc2nc(C3CC3)nc3sc4c(c23)CCC(C)C4)no1 (stereo not given),-2.86%
5,Cc1nc(SCC(=O)NCc2ccco2)c2c3c(sc2n1)CCCC3,-8.98%
6,Cc1cc(NC(=O)CSc2nc(C(C)C)nc3c2c(=O)n(C)c(=O)n3C)no1,-4.22%
7,Cc1cc(NC(=O)CSc2nc(C(C)C)nc3sc(C)c(C)c23)no1,-4.44%
8,COc1ccccc1/C=C/C(=O)NCC(=O)N/N=C/c1ccccc1[N+](=O)[O-],-1.7%
9,CN(C)S(=O)(=O)c1ccc(C(=O)OCC(=O)Nc2sc3c(c2C#N)CCCCC3)cc1,-0.67%
10,CC(C)(C)c1ccc(-c2noc(-c3ccc4c(c3)CCO4)n2)cc1,10.1%
11,Nc1c(N(CCO)C(=O)COc2ccc(Cl)cc2)c(=O)[nH]c(=O)n1Cc1ccccc1,-6.77%
12,Cc1ccc(Nc2nc(N)c([N+](=O)[O-])c(N3CCC(C)CC3)n2)cc1C,10.8%
13,O=c1cc(NCc2ccccc2)nc2ccccn12,4.08%
14,COc1cccc(NC(=O)CSc2ccccn2)c1,-1.36%
15,O=C(CSc1ccccn1)Nc1ccc(NC(=O)CSc2ccccn2)cc1,-2.88%
16,O=C(CSc1ccccn1)Nc1ccc2c(c1)C(=O)c1ccccc1C2=O,2.78%
17,Cn1ccnc1SCC(=O)Nc1ccc2ccccc2c1,11.1%
18,COc1ccc(NC(=O)CSc2ccccn2)cc1OC,-4.19%
19,O=C(CSc1ccccc1)Nc1ccncc1,0.82%
20,CC(=O)Nc1ccc(NC(=O)CSc2ccccn2)cc1,7.17%
21,COc1ccc(NC(=O)CSc2ccccn2)cc1,7.31%
